Laboratory results reported in PubChem BioAssay (NCATS).
Inconclusive results are not listed. Unmarked numbers belong to inactive results. Calls follow the shape of the dose curve; as a rule, active = well fitted cell-killing curve with a large enough effect; inconclusive = small, poorly fitted or top-dose-only effect, or effect the other way; inactive = flat fitted curve, though single readings scatter.

system: Tov112D; test: Primary qHTS to identify gynecologic anti-cancer compounds using libraries of approved drugs and bioactive compounds (AID 1345084); settings: Gynecologic cancer cell panel viability, ATPlite luminescence, 48 h; series mostly up to 57.5 µM; activity change, negative = cytotoxicity: at the top concentration; also: nearly all actives have a fitted effect of over 55% in size
Procedure, shortened: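 48 h compound exposure at 37 C, 5% CO2; five-point qHTS. ATPlite luminescence readout of cell ATP.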
% is scaled to controls: 0 for no effect and ±100 for the full control effect.

Compound | activity change, negative = cytotoxicity
CC1(C)CC[C@]2(C(=O)O[C@@H]3O[C@H](CO)[C@@H](O)[C@H](O)[C@H]3O)CC[C@]3(C)C(=CCC4[C@@]5(C)CC[C@H](OC6OC(C(=O)O)C(OC7OC(CO)C(O)C(O)C7O)C(O)C6O)C(C)(C)C5CC[C@]43C)C2C1 (stereo partly drawn) | 1.83% [at 11.6 µM]
COc1cccc(CN(C(=O)CC(C)(C)C)C2CC(C(=O)N3CCNCC3)N(Cc3ccc4c(c3)OCO4)C2)c1 (stereo not drawn) | 12.1%
C/C=C(/C)C(=O)OC1CC(C)(C)CC2C3=CCC4C5(C)CCC(OC6OC(C)C(OC7OC(C(=O)O)C(O)C(OC8OC(CO)C(O)C(O)C8OC8OC(CO)C(O)C(O)C8O)C7O)C(O)C6O)C(C)(C)C5CCC4(C)C3(C)C(OC(=O)/C=C/C=C/C=C/CCC)C(OC(C)=O)C12CO (stereo not drawn) | 1.97% [at 6.55 µM]
Cc1ccc(-c2c(-c3nn(C)c4ncnc(N5CC[C@H](N6CCCCC6)C5)c34)cnn2C)cc1 | 0.683%
O=C(/C=C/C=C/c1ccc2c(c1)OCO2)N1CCCCC1 | -24.9%
O=C(O)c1cc(O[C@@H]2O[C@H](CO)[C@@H](O)[C@H](O)[C@H]2O)ccc1O | 6.06% [at 38.5 µM]
Nc1nc(COC(=O)c2ccc([N+](=O)[O-])cc2)nc(Nc2ccccc2)n1 | -2.08%
C[C@@H]1O[C@@H](O[C@H]2[C@H](O[C@H]3[C@H](O[C@H]4CC[C@@]5(C)C(CC[C@]6(C)C5CC=C5[C@@H]7CC(C)(C)C[C@@H](O)[C@]7(C)CC[C@]56C)[C@@]4(C)CO)O[C@H](C(=O)O)[C@@H](O)[C@@H]3O)O[C@H](CO)[C@H](O)[C@@H]2O)[C@H](O)[C@H](O)[C@H]1O (stereo partly drawn) | 0.964% [at 11.6 µM]
